Measurements: PubChem BioAssay (NCATS)
Results filed as inconclusive are left out. Entries that show only a call come without a potency. Activity calls are given as the source filed them. Calls follow the shape of the dose curve; as a rule, active = well fitted curve in the direction sought with a large enough effect; inconclusive = small, poorly fitted or top-dose-only effect, or another doubt; inactive = no such curve, though single readings can be large; an effect the other way counts as inactive or inconclusive.

Key:
[1] = qHTS of pediatric cancer cell lines to identify multiple opportunities for drug repurposing: Primary screen for SJ-GBM2 cells (AID 1347091); also: potency is read from the fitted curve at half-maximal effect
Outline: (§1)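 Cell viability, CellTiter-Glo luminescence; 500-1,000 cells/well, 8- or 11-point titration, 48 h compound exposure at 37 degrees C, 5% CO2. Controls: DMSO neutral, bortezomib 2.3 µM final as positive.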

[2] = qHTS of pediatric cancer cell lines to identify multiple opportunities for drug repurposing: Primary screen for A673 cells (AID 1347092); also: nearly all actives have a fitted effect of over 45% in size; also: potency is read from the fitted curve at half-maximal effect
Outline: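 48 h compound exposure, A673, 500-1,000 cells/well, 37 degrees C/5% CO2. MIPE: 11-point, 0.78 nM-46 µM; NPC: 8-point, 0.59 nM-46 µM (final). Readout CellTiter-Glo luminescence after 15 min RT.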

[3] = qHTS of pediatric cancer cell lines to identify multiple opportunities for drug repurposing: Primary screen for SK-N-MC cells (AID 1347093); also: potency is read from the fitted curve at half-maximal effect
Outline: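 Metabolically active cells were quantified by ATP-dependent luminescence (CellTiter-Glo, 15 min at room temperature) following 48 h treatment. Cells had been plated at 500-1,000 per well and settled for 5 h beforehand.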

[4] = qHTS of pediatric cancer cell lines to identify multiple opportunities for drug repurposing: Primary screen for BT-37 cells (AID 1347094); also: potency is read from the fitted curve at half-maximal effect
Outline: (§2)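 Following a 5-hour attachment period, cells at 500-1,000/well received compounds and were cultured for 48 hours. CellTiter-Glo was added and luminescence read to estimate viable, metabolically active cells.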

[5] = qHTS of pediatric cancer cell lines to identify multiple opportunities for drug repurposing: Primary screen for Saos-2 cells (AID 1347097); also: nearly all actives have a fitted effect of over 40% in size; also: potency is read from the fitted curve at half-maximal effect
Outline: as §2

[6] = qHTS of pediatric cancer cell lines to identify multiple opportunities for drug repurposing: Primary screen for SK-N-SH cells (AID 1347098); also: nearly all actives have a fitted effect of over 65% in size; also: potency is read from the fitted curve at half-maximal effect
Outline: (§3)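 Cells (500-1,000/well) rested 5 h, then received compounds for 48 h; metabolically active cells were measured by CellTiter-Glo luminescence. Final concentrations spanned up to 46 µM (MIPE, 11-point) or 0.59 nM-46 µM (NPC, 8-point) in primary screens, 11-point in follow-ups.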

[7] = qHTS of pediatric cancer cell lines to identify multiple opportunities for drug repurposing: Primary screen for LAN-5 cells (AID 1347100); also: potency is read from the fitted curve at half-maximal effect
Outline: as §3

[8] = qHTS of pediatric cancer cell lines to identify multiple opportunities for drug repurposing: Primary screen for Rh18 cells (AID 1347102); also: nearly all actives have a fitted effect of over 65% in size; also: potency is read from the fitted curve at half-maximal effect
Outline: as §3

[9] = qHTS of pediatric cancer cell lines to identify multiple opportunities for drug repurposing: Primary screen for OHS-50 cells (AID 1347103); also: nearly all actives have a fitted effect of over 40% in size; also: potency is read from the fitted curve at half-maximal effect
Outline: as §3

[10] = qHTS of pediatric cancer cell lines to identify multiple opportunities for drug repurposing: Primary screen for TC32 cells (AID 1347089); also: nearly all actives have a fitted effect of over 60% in size
Outline: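 In the primary qHTS, MIPE compounds were tested at 11 concentrations (0.78 nM to 46 µM) and NPC compounds at 8 (0.59 nM to 46 µM) on TC32 cells for 48 h. CellTiter-Glo luminescence gave viability.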

[11] = qHTS of pediatric cancer cell lines to identify multiple opportunities for drug repurposing: Primary screen for DAOY cells (AID 1347090); also: series mostly up to about 46 µM; nearly all actives have a fitted effect of over 55% in size
Outline: as §1

[12] = qHTS of pediatric cancer cell lines to identify multiple opportunities for drug repurposing: Primary screen for NB-EBc1 cells (AID 1347095); also: potency is read from the fitted curve at half-maximal effect
Outline: as §2

[13] = qHTS of pediatric cancer cell lines to identify multiple opportunities for drug repurposing: Primary screen for U-2 OS cells (AID 1347096); also: nearly all actives have a fitted effect of over 50% in size
Outline: as §3

[14] = qHTS of pediatric cancer cell lines to identify multiple opportunities for drug repurposing: Primary screen for NB1643 cells (AID 1347099); also: nearly all actives have a fitted effect of over 50% in size; also: potency is read from the fitted curve at half-maximal effect
Outline: as §2

[15] = qHTS of pediatric cancer cell lines to identify multiple opportunities for drug repurposing: Primary screen for BT-12 cells (AID 1347101); also: nearly all actives have a fitted effect of over 25% in size; also: potency is read from the fitted curve at half-maximal effect
Outline: as §3

Row | SMILES | Potency [1] | Potency [2] | Potency [3] | Potency [4] | Potency [5] | Potency [6] | Potency [7] | Potency [8] | Potency [9] | Potency [10] | Potency [11] | Potency [12] | Potency [13] | Potency [14] | Potency [15]
1 | CCCCCCCCCCCCCC[N+](C)(C)Cc1ccccc1 | 21.1 µM (active) | 13.3 µM (active) | 11.9 µM (active) | 24.6 µM (active) | 23.7 µM (active) | 30.7 µM (active) | 21.1 µM (active) | 5.96 µM (active) | 4.37 µM (active) | – | – | – | – | – | –
2 | Cc1c(-c2ccccc2)oc2c(C(=O)OCCN3CCCCC3)cccc2c1=O | inactive | inactive | – | inactive | inactive | inactive | inactive | inactive | inactive | inactive | inactive | inactive | inactive | inactive | inactive
3 | COc1ccc(CCN(C)CCCN2CCc3cc(OC)c(OC)cc3CC2=O)cc1OC | inactive | inactive | – | inactive | inactive | inactive | inactive | inactive | inactive | – | inactive | inactive | inactive | – | inactive
4 | CN1CCC[C@@H]1CCO[C@](C)(c1ccccc1)c1ccc(Cl)cc1 | 21.1 µM (active) | – | 29.9 µM (active) | – | 21.1 µM (active) | 15.4 µM (active) | – | – | 15.5 µM (active) | inactive | – | – | inactive | – | 27.6 µM (active)
5 | CCOC(=O)[C@H](CCc1ccccc1)N[C@@H](C)C(=O)N1[C@H](C(=O)O)C[C@@H]2CCC[C@@H]21 | inactive | inactive | – | – | inactive | inactive | inactive | inactive | inactive | inactive | inactive | inactive | inactive | inactive | inactive
6 | CCN(CC)CCNc1ccc(CO)c2sc3ccccc3c(=O)c12 | – | – | – | 17.4 µM (active) | – | 17.2 µM (active) | 13.3 µM (active) | – | 24.6 µM (active) | – | – | 7.5 µM (active) | – | 16.8 µM (active) | 13.8 µM (active)
7 | N/C(=N\N=C\c1ccc(Cl)cc1)N/N=C/c1ccc(Cl)cc1 | – | – | – | – | – | – | – | – | – | inactive | – | – | inactive | – | –
8 | Nc1nc(-c2ccccc2)c(Br)c(=O)[nH]1 | – | inactive | inactive | – | inactive | – | inactive | – | inactive | – | inactive | inactive | – | inactive | inactive
9 | CC(C)NCC(O)c1ccc2ccccc2c1 (stereo not given) | inactive | inactive | inactive | inactive | inactive | inactive | inactive | inactive | inactive | – | inactive | inactive | inactive | inactive | inactive
10 | CCc1oc2ccccc2c1C(=O)c1cc(Br)c(O)c(Br)c1 | – | – | – | inactive | – | 19.4 µM (active) | inactive | inactive | – | inactive | – | – | inactive | – | inactive
11 | O=C(Nc1ccc([N+](=O)[O-])cc1)Nc1ccc([N+](=O)[O-])cc1 | inactive | inactive | inactive | inactive | inactive | inactive | inactive | – | inactive | – | inactive | inactive | inactive | inactive | inactive
12 | Cc1ncc(CO)c(C=O)c1O | inactive | inactive | inactive | inactive | inactive | inactive | inactive | inactive | inactive | – | inactive | inactive | inactive | – | inactive
13 | CN(Cc1ccc(C(C)(C)C)cc1)Cc1cccc2ccccc12 | inactive | inactive | – | inactive | – | inactive | inactive | inactive | – | inactive | inactive | inactive | inactive | inactive | inactive
14 | CC(=O)Nc1ccc(CC(=O)O)cc1 | inactive | inactive | inactive | – | inactive | inactive | inactive | inactive | inactive | – | inactive | inactive | inactive | – | inactive
